# From paper PMC7862700, “An all-to-all approach to the identification of sequence-specific readers for epigenetic DNA modifications on cytosine”
# Assays:
# Assay in all cases: DAPPL (digital affinity profiling via proximity ligation, sequencing); 10 mM Tris-HCl pH 7.5, 50 mM NaCl, 1 mM DTT, 4% glycerol, room temperature, 30 min; GST-TFs on glutathione beads, 16-mer random dsDNA library, 0.1% formaldehyde crosslink after washing; high values mean tight binding
# [1] = molecular target: T1, FLI1 (Homo sapiens, UniProt Q01543 1-452); conditions: protein: recombinant; tags: N-terminal GST; dsDNA, one strand shown
# T1 sequence: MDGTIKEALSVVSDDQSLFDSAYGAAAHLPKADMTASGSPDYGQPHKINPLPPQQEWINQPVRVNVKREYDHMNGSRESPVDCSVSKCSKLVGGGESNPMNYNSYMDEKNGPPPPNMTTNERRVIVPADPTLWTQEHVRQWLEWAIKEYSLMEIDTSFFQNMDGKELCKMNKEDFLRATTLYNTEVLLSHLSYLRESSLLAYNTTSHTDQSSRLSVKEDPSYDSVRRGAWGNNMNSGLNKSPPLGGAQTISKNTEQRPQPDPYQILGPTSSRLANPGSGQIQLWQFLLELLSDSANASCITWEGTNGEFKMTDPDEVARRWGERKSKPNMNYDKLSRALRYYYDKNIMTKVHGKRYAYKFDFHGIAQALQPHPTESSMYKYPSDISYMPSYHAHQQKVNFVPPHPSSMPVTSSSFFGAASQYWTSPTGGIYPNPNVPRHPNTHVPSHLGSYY
# In short: (§1)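 Pools of DNA-barcoded human transcription factors, expressed in yeast as GST fusions on glutathione beads and combined with a tag-only sample, were incubated with 200 nmole of a 16-mer random double-stranded DNA library. Incubation took 30 min at room temperature in Tris/NaCl/DTT/glycerol buffer and was followed by washing, 0.1% formaldehyde crosslinking, proximity ligation (BsaI/T4 ligase, 1 h, 37 °C), PCR amplification and sequencing on an Illumina NextSeq500. Binding signal is the ratio of a hexamer's read frequency for a factor to its frequency for the tag-only sample.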
# [2] = molecular target: T2, ELK1 (Homo sapiens, UniProt P19419 1-428); conditions: protein: recombinant; tags: N-terminal GST; dsDNA, one strand shown
# T2 sequence: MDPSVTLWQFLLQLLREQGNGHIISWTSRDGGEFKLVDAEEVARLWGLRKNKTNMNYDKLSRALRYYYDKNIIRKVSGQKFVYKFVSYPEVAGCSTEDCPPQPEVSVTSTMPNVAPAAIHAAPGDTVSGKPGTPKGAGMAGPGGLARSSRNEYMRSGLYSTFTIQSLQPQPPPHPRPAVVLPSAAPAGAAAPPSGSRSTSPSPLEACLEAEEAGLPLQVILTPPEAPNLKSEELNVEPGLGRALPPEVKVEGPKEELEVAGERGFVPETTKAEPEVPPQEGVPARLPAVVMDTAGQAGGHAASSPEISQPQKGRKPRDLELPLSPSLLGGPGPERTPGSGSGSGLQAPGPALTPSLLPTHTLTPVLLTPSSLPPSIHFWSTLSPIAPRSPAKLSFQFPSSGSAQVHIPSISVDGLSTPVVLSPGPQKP
# In short: as §1
# [3] = molecular target: T3, GABPA (Homo sapiens, UniProt Q06546 1-454); conditions: protein: recombinant; tags: N-terminal GST; dsDNA, one strand shown
# T3 sequence: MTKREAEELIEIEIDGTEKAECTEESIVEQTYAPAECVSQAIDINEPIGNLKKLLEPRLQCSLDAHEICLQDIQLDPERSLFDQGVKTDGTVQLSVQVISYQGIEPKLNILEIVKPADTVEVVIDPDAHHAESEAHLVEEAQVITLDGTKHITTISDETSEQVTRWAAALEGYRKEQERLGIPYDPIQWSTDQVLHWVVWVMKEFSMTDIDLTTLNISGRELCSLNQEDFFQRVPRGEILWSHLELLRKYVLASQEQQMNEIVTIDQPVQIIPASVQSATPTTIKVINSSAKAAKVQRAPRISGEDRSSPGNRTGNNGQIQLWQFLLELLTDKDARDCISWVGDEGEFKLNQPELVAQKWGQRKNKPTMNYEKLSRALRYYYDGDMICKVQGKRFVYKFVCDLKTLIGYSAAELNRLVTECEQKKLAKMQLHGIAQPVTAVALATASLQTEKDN
# In short: as §1
# [4] = molecular target: T4, ERG (Homo sapiens, UniProt P11308 1-479); conditions: protein: recombinant; tags: N-terminal GST; dsDNA, one strand shown
# T4 sequence: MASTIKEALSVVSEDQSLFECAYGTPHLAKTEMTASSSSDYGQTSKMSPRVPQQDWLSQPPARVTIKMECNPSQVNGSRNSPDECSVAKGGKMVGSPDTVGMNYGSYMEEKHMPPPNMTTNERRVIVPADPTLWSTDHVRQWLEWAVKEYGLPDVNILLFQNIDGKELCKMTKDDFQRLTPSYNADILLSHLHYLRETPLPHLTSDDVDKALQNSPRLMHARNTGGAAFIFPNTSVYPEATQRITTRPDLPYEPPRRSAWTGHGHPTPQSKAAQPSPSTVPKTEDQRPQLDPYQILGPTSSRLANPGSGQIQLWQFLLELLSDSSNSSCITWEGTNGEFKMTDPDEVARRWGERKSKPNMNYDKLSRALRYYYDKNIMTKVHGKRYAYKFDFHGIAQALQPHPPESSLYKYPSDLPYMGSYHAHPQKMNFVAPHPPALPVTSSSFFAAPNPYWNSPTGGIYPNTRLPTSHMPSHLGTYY
# In short: as §1
# [5] = molecular target: ELF1 (Homo sapiens, UniProt P32519 1-619); conditions: protein: recombinant; tags: N-terminal GST; dsDNA, one strand shown
# In short: as §1
# [6] = molecular target: T5, EHF (Homo sapiens, UniProt Q9NZC4 1-300); conditions: protein: recombinant; tags: N-terminal GST; dsDNA, one strand shown
# T5 sequence: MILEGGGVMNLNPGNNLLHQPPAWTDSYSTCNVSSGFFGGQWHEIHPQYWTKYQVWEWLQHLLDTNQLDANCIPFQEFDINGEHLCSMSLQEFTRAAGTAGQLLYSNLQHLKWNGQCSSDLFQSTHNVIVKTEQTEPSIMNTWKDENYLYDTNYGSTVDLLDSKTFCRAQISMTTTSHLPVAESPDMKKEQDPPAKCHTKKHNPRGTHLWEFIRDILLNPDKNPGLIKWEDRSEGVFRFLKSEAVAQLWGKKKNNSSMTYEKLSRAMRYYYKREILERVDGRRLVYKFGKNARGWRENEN
# In short: as §1
# [7] = molecular target: SPI1 (Homo sapiens, UniProt P17947 1-270); conditions: protein: recombinant; tags: N-terminal GST; dsDNA, one strand shown
# In short: as §1
# [8] = molecular target: SPIB (Homo sapiens, UniProt Q01892 1-262); conditions: protein: recombinant; tags: N-terminal GST; dsDNA, one strand shown
# In short: as §1
# [9] = molecular target: T6, ELK3 (Homo sapiens, UniProt P41970 1-407); conditions: protein: recombinant; tags: N-terminal GST; dsDNA, one strand shown
# T6 sequence: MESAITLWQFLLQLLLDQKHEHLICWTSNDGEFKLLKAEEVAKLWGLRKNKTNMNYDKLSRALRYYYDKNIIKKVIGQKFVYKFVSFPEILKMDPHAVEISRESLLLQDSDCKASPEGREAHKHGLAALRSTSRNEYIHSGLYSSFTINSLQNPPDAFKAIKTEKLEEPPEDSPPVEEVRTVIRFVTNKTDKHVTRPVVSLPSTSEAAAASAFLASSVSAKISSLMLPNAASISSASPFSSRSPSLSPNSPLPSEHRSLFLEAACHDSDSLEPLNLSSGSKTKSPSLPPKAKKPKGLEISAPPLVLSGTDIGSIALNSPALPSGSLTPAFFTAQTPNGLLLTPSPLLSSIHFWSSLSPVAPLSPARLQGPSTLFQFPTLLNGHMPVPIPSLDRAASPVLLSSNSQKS
# In short: as §1
# [10] = molecular target: T7, FEV (Homo sapiens, UniProt Q99581 1-238); conditions: protein: recombinant; tags: N-terminal GST; dsDNA, one strand shown
# T7 sequence: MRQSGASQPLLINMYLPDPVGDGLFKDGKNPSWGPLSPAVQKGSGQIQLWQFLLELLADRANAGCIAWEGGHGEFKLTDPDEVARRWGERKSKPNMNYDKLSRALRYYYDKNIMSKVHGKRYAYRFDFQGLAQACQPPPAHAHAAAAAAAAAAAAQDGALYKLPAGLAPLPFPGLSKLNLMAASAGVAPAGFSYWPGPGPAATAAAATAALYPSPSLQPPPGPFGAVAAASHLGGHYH
# In short: as §1
# [11] = molecular target: ETV5 (Homo sapiens, UniProt P41161 1-510); conditions: protein: recombinant; tags: N-terminal GST; dsDNA, one strand shown
# In short: as §1
# [12] = molecular target: HSF1 (Homo sapiens, UniProt Q00613 1-529); conditions: protein: recombinant; tags: N-terminal GST; chain copies: 3; dsDNA, one strand shown
# In short: as §1
# [13] = molecular target: T8, SPIC (Homo sapiens, UniProt Q8N5J4 1-248); conditions: protein: recombinant; tags: N-terminal GST; dsDNA, one strand shown
# T8 sequence: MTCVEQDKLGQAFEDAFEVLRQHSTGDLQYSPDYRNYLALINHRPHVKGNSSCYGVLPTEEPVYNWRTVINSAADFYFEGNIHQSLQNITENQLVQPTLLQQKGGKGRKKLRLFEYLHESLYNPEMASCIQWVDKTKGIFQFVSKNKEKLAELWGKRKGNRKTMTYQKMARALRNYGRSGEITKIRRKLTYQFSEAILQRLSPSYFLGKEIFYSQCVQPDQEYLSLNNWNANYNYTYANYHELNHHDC
# In short: as §1
# [14] = molecular target: ELF4 (Homo sapiens, UniProt Q99607 1-663); conditions: protein: recombinant; tags: N-terminal GST; dsDNA, one strand shown
# In short: as §1
# [15] = molecular target: T9, ELK4 (Homo sapiens, UniProt P28324-2 1-405); conditions: protein: recombinant; tags: N-terminal GST; dsDNA, one strand shown
# T9 sequence: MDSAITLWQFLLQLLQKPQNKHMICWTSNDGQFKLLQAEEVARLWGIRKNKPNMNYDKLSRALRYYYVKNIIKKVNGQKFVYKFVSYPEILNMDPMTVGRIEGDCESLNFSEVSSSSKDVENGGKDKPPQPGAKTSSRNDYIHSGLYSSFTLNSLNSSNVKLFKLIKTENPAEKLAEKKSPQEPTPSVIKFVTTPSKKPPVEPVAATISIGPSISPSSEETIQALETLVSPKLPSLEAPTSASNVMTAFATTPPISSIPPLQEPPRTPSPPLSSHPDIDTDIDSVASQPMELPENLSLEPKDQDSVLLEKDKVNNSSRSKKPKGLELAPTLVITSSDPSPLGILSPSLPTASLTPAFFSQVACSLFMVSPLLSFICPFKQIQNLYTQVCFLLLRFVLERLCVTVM
# In short: as §1
# [16] = molecular target: T10, ETV2 (Homo sapiens, UniProt O00321 1-342); conditions: protein: recombinant; tags: N-terminal GST; dsDNA, one strand shown
# T10 sequence: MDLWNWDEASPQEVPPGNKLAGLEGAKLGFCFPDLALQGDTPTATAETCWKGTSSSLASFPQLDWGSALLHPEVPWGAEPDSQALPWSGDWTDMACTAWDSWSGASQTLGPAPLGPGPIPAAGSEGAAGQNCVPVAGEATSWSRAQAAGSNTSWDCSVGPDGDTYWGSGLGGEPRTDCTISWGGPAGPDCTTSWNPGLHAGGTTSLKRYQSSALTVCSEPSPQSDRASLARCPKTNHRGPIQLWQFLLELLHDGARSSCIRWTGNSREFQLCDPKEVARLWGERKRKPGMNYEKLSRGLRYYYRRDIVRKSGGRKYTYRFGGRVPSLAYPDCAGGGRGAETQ
# In short: as §1
# [17] = molecular target: T11, ELF3 (Homo sapiens, UniProt P78545 1-371); conditions: protein: recombinant; tags: N-terminal GST; dsDNA, one strand shown
# T11 sequence: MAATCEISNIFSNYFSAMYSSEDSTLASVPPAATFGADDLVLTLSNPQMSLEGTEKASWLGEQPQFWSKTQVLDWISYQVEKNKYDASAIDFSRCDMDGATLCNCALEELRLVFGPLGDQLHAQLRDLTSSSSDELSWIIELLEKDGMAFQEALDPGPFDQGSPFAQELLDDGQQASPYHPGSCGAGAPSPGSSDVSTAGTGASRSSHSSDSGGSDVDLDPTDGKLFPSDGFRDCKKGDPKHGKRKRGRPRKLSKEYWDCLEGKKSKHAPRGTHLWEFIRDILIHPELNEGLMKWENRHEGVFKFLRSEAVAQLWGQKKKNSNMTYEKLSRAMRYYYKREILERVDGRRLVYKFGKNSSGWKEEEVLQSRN
# In short: as §1
# [18] = molecular target: CRX (Homo sapiens, UniProt O43186 1-299); conditions: protein: recombinant; tags: N-terminal GST; dsDNA, one strand shown
# In short: as §1
# [19] = molecular target: ETV1 (Homo sapiens, UniProt P50549 1-477); conditions: protein: recombinant; tags: N-terminal GST; dsDNA, one strand shown
# In short: as §1
# Sequence of ETV5 (P41161 whole entry): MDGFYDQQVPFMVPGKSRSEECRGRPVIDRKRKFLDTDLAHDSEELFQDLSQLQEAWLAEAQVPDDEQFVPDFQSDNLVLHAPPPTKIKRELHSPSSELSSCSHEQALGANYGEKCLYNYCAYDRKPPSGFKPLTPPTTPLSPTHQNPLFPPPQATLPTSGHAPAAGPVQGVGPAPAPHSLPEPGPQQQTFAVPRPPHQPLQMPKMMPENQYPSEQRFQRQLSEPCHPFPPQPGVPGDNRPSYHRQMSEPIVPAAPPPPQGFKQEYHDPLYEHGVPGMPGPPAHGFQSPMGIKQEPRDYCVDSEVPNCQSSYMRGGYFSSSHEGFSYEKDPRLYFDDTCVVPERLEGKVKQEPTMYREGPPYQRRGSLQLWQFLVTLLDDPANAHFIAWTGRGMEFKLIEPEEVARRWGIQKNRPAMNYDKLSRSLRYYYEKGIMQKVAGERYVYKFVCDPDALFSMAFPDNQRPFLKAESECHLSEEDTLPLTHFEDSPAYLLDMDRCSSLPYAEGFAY
# Sequence of SPIB (Q01892 whole entry): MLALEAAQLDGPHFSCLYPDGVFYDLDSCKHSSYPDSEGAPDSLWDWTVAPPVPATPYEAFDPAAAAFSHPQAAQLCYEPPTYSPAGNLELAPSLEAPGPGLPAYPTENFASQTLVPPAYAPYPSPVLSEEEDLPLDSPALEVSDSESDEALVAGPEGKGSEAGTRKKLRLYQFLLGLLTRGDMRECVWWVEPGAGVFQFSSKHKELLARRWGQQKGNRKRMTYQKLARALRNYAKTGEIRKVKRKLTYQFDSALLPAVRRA
# Sequence of ELF1 (P32519 whole entry): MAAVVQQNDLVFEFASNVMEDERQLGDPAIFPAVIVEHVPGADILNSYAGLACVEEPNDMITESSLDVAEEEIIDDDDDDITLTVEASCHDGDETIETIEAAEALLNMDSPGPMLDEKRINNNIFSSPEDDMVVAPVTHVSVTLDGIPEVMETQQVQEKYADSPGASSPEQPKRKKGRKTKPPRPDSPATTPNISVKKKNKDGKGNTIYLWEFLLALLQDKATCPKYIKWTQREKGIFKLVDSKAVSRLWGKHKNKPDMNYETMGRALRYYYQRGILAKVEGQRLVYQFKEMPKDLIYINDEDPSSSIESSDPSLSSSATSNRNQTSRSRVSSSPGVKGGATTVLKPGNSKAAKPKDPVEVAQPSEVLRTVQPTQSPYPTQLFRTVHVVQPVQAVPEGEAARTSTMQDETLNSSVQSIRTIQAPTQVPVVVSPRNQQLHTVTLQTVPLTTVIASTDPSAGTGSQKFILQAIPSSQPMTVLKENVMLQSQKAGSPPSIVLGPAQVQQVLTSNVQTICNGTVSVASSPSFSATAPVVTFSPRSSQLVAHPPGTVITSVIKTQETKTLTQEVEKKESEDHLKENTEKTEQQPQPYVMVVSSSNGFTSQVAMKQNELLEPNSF
# Sequence of CRX (O43186 whole entry): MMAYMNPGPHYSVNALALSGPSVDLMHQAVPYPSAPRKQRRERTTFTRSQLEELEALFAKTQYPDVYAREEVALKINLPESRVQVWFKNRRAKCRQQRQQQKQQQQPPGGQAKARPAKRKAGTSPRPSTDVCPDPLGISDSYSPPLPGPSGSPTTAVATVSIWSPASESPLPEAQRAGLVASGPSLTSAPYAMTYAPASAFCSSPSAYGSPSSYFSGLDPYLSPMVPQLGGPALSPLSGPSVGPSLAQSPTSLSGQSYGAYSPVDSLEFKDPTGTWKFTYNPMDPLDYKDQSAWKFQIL
# Sequence of ETV1 (P50549 whole entry): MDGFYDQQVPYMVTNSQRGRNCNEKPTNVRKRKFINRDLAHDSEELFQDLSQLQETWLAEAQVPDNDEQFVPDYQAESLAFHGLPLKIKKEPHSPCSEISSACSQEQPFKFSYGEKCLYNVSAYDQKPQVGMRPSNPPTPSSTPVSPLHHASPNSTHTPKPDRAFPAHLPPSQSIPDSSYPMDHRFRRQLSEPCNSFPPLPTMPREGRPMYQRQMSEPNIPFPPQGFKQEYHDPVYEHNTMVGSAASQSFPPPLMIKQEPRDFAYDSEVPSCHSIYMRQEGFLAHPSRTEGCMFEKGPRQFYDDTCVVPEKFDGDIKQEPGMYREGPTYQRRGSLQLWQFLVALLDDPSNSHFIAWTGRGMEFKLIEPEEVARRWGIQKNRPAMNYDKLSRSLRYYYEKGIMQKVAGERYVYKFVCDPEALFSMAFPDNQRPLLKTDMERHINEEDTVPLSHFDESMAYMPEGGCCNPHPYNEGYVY
# Sequence of HSF1 (Q00613 whole entry): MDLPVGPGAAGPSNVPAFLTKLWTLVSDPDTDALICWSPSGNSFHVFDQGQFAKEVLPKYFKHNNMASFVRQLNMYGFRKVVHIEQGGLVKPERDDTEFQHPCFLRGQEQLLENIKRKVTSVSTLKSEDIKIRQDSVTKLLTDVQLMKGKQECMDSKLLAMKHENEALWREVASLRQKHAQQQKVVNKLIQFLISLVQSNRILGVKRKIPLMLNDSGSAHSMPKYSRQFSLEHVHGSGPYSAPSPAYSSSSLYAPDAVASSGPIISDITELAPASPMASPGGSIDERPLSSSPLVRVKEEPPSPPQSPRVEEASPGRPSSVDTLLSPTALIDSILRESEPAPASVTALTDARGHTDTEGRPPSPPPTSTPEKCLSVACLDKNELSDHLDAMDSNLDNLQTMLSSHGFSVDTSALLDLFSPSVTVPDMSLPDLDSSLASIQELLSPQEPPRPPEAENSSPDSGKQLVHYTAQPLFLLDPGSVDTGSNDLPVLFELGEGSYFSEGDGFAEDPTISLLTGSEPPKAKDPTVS
# Sequence of ELF4 (Q99607 whole entry): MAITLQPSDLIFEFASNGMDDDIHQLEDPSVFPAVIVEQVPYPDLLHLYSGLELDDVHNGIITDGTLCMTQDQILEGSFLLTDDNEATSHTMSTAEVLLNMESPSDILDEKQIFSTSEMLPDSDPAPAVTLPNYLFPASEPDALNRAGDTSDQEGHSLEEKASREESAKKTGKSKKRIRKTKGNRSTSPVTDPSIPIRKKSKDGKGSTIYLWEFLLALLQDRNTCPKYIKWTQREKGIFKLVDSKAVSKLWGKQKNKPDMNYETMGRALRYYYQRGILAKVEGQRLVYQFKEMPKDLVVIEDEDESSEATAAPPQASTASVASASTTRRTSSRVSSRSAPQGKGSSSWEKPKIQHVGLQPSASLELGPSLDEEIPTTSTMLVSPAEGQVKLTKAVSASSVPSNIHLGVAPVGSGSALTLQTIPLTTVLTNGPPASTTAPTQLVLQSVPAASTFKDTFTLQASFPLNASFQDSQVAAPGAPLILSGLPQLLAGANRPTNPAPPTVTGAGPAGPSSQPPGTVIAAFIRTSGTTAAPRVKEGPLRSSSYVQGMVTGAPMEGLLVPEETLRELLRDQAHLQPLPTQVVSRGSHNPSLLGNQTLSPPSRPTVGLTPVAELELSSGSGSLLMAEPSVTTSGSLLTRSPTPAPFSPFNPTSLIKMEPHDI
sequence,measurement,setting,value
CCTAAG,binding signal,[1],"1.09 fold enrichment (6-mer frequency, TF over GST control)"
same,binding signal,[2],"1.14 fold enrichment (6-mer frequency, TF over GST control)"
same,binding signal,[3],"1.12 fold enrichment (6-mer frequency, TF over GST control)"
same,binding signal,[4],"1.16 fold enrichment (6-mer frequency, TF over GST control)"
same,binding signal,[5],"1.19 fold enrichment (6-mer frequency, TF over GST control)"
same,binding signal,[6],"1.18 fold enrichment (6-mer frequency, TF over GST control)"
same,binding signal,[7],"1.06 fold enrichment (6-mer frequency, TF over GST control)"
same,binding signal,[8],"1.21 fold enrichment (6-mer frequency, TF over GST control)"
same,binding signal,[9],"1.17 fold enrichment (6-mer frequency, TF over GST control)"
same,binding signal,[10],"1.14 fold enrichment (6-mer frequency, TF over GST control)"
same,binding signal,[11],"1.2 fold enrichment (6-mer frequency, TF over GST control)"
same,binding signal,[12],"1.35 fold enrichment (6-mer frequency, TF over GST control)"
same,binding signal,[13],"1.14 fold enrichment (6-mer frequency, TF over GST control)"
same,binding signal,[14],"1.26 fold enrichment (6-mer frequency, TF over GST control)"
same,binding signal,[15],"1.27 fold enrichment (6-mer frequency, TF over GST control)"
same,binding signal,[16],"1.08 fold enrichment (6-mer frequency, TF over GST control)"
same,binding signal,[17],"1.09 fold enrichment (6-mer frequency, TF over GST control)"
same,binding signal,[18],"1.85 fold enrichment (6-mer frequency, TF over GST control)"
same,binding signal,[19],"1.09 fold enrichment (6-mer frequency, TF over GST control)"
